# Sampled rows, rich in hits. Any-hit rate of the full collection: about 19%.
# IL1B secr inh – inhibitors of inflammasome signaling (IL-1 beta secretion). THP-1 LPS/ATP IL-1B secretion, AlphaLISA, 16 h; hits give low values. activity change, % at 57.5 µM. 360,000 compounds, 4.7% hits. AID 743279; in the data active means activity change below about -50%; inconclusive means mostly about -30% to -49%
#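 THP-1 cells pretreated 1 hr with compounds (up to 57.5 uM final), then stimulated with LPS (250 ng/mL final) plus ATP (1.25 mM final); secreted IL-1B measured by AlphaLISA after 16 hr, decreased signal indicating inhibition.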
# TDP1 cell noCPT – qHTS for Inhibitors of human tyrosyl-DNA phosphodiesterase 1 (TDP1): qHTS in cells in absence of CPT; 420,000 compounds, 15% hits; Potency, µM (highest dose often 46.2 µM), for inactives: top-dose activity change, negative = growth inhibition, usual class: inhibitors; DT40 Tdp1-/- hTDP1 cells, no CPT, ATP luminescence, 48 h; AID 686978, 2013; further: potency means the concentration at half of the fitted maximal effect; nearly all actives have a fitted effect of over 55% in size
#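 DT40 Tdp1-/-;hTDP1 cells, no CPT (DMSO vehicle only), 400 cells/well; compounds pin-transferred; ≥48 hr, 37 °C; CellTiter-Glo 30 min RT dark, luminescence read.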
# DT40 TDP1 CPT – growth inhibition of DT40 Tdp1-/-;hTDP1 cells with camptothecin (screen for TDP1 inhibitors); 420,000 compounds, 12% hits; Potency, µM (titrated, usually from 46.2 µM), without a hit: at the top dose activity change, negative = growth inhibition, most hits filed as inhibitors; chicken DT40 Tdp1-/-;hTDP1 cells + 20 nM CPT, ATP luminescence, 48 h; further: potency means the concentration at half of the fitted maximal effect; nearly all actives have a fitted effect of over 55% in size
#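 Chicken DT40 Tdp1-/- cells complemented with human TDP1, 400 cells/well, exposed to compounds plus 20 nM camptothecin for at least 48 h at 37 C; viability read as ATP content by CellTiter-Glo luminescence.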
# HT1080 IDH1KD tx – kills HT-1080 cells with IDH1 knockdown. AID 686971. 360,000 compounds, 2% hits. HT-1080 IDH1 knockdown viability, ATP luminescence, 48 h. Potency, µM (doses to about 46.1 µM), for the others: at the highest dose activity, negative = toxicity, most hits filed as cytotoxic;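 further: potency means the concentration at half of the fitted maximal effect; 0% = DMSO wells and -100% = cell-free medium wells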
#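 Using the IDH1-knockdown HT-1080 line run in the same batch and compound series as the NT line, viability after 48 h at 37 °C was determined by CellTiter-Glo luminescence and expressed as % activity.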
# HT1080NT lethal – kills 2HG-producing HT-1080-NT fibrosarcoma cells. HT-1080-NT fibrosarcoma viability, CellTiter-Glo ATP luminescence, 48 h. Potency, µM (doses to about 46.1 µM), for inactives: at the top dose activity, negative = less viability, usual class: cytotoxic. 360,000 compounds, 1.6% hits;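 further: NT is the 2HG producing partner of a matched IDH1 knockdown line; potency means the concentration at half of the fitted maximal effect; 0% = DMSO-treated cells and -100% = media-only wells without cells; nearly all actives have a fitted effect of over 55% in size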
#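 Fibrosarcoma NT cells, 750 per well in 5% FBS RPMI, were exposed to compound for 48 hours. Viability: CellTiter-Glo luminescence.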
# * marks the source's active call; other numbers are inactive results; u = inconclusive; x = no result shown; [ ] = another dose, or the depositor's remark. Unless noted, the call rests on the fitted dose curve; in most records, active means well fitted curve in the direction sought with a large enough effect; inconclusive means small, poorly fitted or top-dose-only effect, or another doubt; inactive means no such curve, though single readings can be large; an effect the other way counts as inactive or inconclusive. Unless noted, on the % scale 0 is the no-effect control and ±100 the full control effect.
SMILES,IL1B secr inh,TDP1 cell noCPT,DT40 TDP1 CPT,HT1080 IDH1KD tx,HT1080NT lethal
COc1ccc(N(C(=O)c2ccco2)C(C(=O)NC2CCCCC2)c2ccccc2)cc1 (configuration not stated),1,26µM*,16µM*,-1%,2%
CCOC(=O)c1sc(-c2ccc(OC)cc2)cc1N,u,-22%,u,-3%,2%
O=C(NCc1cccc(Cl)c1)NCc1noc2ccccc12,x,16µM*,u,x,x
O=C(CCS(=O)(=O)c1ccccc1)Nc1nnc(C(F)(F)F)s1,3,13µM*,u,18µM*,u
Cc1cccc(-c2ocnc2C(=O)N2CCN(C(=O)c3cccs3)CC2)c1,-12,u,-10%,-3%,0%
COc1ccccc1-c1noc(-c2ccc(N3CCN(c4ccccc4)CC3)c([N+](=O)[O-])c2)n1,x,13µM*,23µM*,x,x
Oc1ccccc1/C=N/Nc1nn[nH]n1,-26,-7%,-8%,-11%,27%
Nn1c(SCC(=O)Nc2cccc(F)c2)nnc1C1CCCCC1,-16,-20%,3%,4%,4%
CCOC(=O)C1CCN(Cc2cn3c(-c4ccc(OC)cc4)nnc3s2)CC1,x,u,21µM*,x,x
Cn1c(NC(=O)c2ccccc2F)c(-c2cccs2)c(=O)c2ccccc21,-26,-13%,u,-16%,-1%
CCCCN1CC(c2nc3ccccc3n2CCCCOc2c(C)cccc2C)CC1=O (configuration not stated),x,7.3µM*,12µM*,x,x
COCOc1ccc(/C=C/C(=O)c2c(OCOC)cc(OCOC)c(CC=C(C)C)c2O)cc1OCOC,19,u,u,8%,3%
CC(=O)c1ccc(OCc2cc(C(=O)NC3CCCCC3)no2)cc1,-15,0%,-19%,19%,-5%
CCOC(=O)C1C(=O)Oc2ccc3ccccc3c2C1C1CCOC1=O (configuration not stated),16,15µM*,u,3%,-1%
Cc1cc(C)c(S(=O)(=O)Nc2ncn[nH]2)cc1C,-3,-25%,-2%,-2%,19%
Cc1ccc([C@H]2C[C@H](O)[C@@H](n3cc(C4CC4)nn3)CN2Cc2cccs2)cc1,-25,12µM*,9.2µM*,-1%,-21%
CCOc1ccc(CNS(=O)(=O)c2cccs2)cc1OCC,15,u,-5%,4%,3%
CCOc1ccc(N2CC(C(=O)Nc3cccc(S(=O)(=O)N4CCCCC4)c3)CC2=O)cc1 (configuration not stated),-2,u,-22%,-9%,-19%
C[C@H](CO)N1C[C@H](C)[C@@H](CN(C)C(=O)CN2CCOCC2)Oc2cc(Br)ccc2S1(=O)=O,0,-18%,0%,2%,1%
COc1cccc(Cn2c(=O)cnc3cnc(OCc4ccccc4)nc32)c1,x,-24%,-6%,x,x
COC(=O)[C@H](C(C)C)N(Cc1ccccc1)S(=O)(=O)CCN1CCCC1,-6,u,u,-6%,-3%
CCCCN(CCCC)C(=O)CSc1nnc2n(C)c(=O)c3c4c(sc3n12)CCCC4,9,23µM*,u,-5%,-5%
C[C@@H]1CN([C@H](C)CO)C(=O)c2cc(C#C[C@@H](C)O)cnc2O[C@H]1CN(C)C(=O)c1ccc(F)cc1,24,7%,-2%,-7%,0%
Cc1cc(N/N=C/c2ccc(O)cc2O)nc(N2CCOCC2)n1,-6,-28%,-3%,5%,11%
CCOC(=O)C1(Cc2cccc(F)c2)CCN(Cc2cnn(CC)c2)CC1,-5,u,-24%,u,-6%
SMILES,IL1B secr inh,TDP1 cell noCPT,DT40 TDP1 CPT,HT1080 IDH1KD tx,HT1080NT lethal
Oc1c(Cl)cc(Cl)cc1/C=N/NC(=S)NC1CC2C=CC1C2 (configuration not stated),-13,12µM*,u,21µM*,u
CN(C)[C@H]1CCN([C@@H]2CS(=O)(=O)N[C@H]2COCc2ccccc2)C1,38,-6%,-11%,0%,24%
CC1Cc2cc(S(=O)(=O)CCC(=O)NCc3ccco3)ccc2N1C(=O)C1CC1 (configuration not stated),0,2.9µM*,6.5µM*,u,u
O=C(NN1CCCCC1)NN1CCCCC1,38,-12%,-30%,0%,25%
Oc1ccccc1-c1cnc2cccnn12,28,u,16µM*,1%,7%
CS(=O)(=O)N(CCc1ccccc1)CC(=O)NCc1ccco1,-10,-9%,9%,17%,3%
COc1ccccc1OCCCCn1ncc2ccc(OC)c(OC)c2c1=O,39,u,u,4%,4%
COc1ccc(-c2oc3ncn(CCN4CCOCC4)c(=N)c3c2-c2ccc(OC)cc2)cc1,-53*,13µM*,16µM*,u,u
CCO[C@H]1OC(C(=O)Nc2ccccc2)=C[C@@H](c2ccc(C(F)(F)F)cc2)[C@@H]1CCCO,-55*,15µM*,15µM*,u,u
COc1ccc(C2CC(c3ccccc3)=NN2C(=O)CSc2ncn[nH]2)cc1 (configuration not stated),-71*,-15%,u,-10%,1%
CC(=O)NC1CCC(OC(=O)Nc2ccccc2)CC1 (configuration not stated),-9,2%,0%,4%,1%
CC(=O)N/C(=C/c1ccc2c(c1)OCO2)C(=O)NCC(=O)O,-5,2%,-21%,9%,14%
CCOc1ccccc1NC(=O)C(=O)NCCc1sc(-c2cccc(F)c2)nc1C,x,-11%,-19%,x,x
COc1ccc(NC(=O)CN(C)S(=O)(=O)c2ccc3[nH]c4c(c3c2)CCCC4)cc1OC,x,16µM*,u,x,x
COc1cc2c(cc1OC)C(COc1ccc([N+](=O)[O-])cc1)N(C(C)=O)CC2 (configuration not stated),-4,18µM*,23µM*,-20%,u
COc1cc(C(=O)Nc2ccccn2)cc(OC)c1OC,-19,-8%,-1%,8%,21%
